# Screening results as filed in PubChem.
# The list is not random: actives were taken first. Their share in the collection is about 3.9%.
# sPLA2-III inh: human group III sPLA2 inhibitors, primary screen, biochemical, QFRET, BODIPY PC-A2 liposome substrate | Group 3 secretory phospholipase A2 (Homo sapiens), Q9NZ20 | QFRET BODIPY PC-A2 liposome hydrolysis, fluorescence | inhibition, % at 12.2 µM | 370,000 tested, 0.56% active | AID 743126, 2013;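 active means inhibition above mean plus 3 SD of compounds lying within the high and low control bounds, cut at about 19% in these data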;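 further: 0% = median of test compound wells and 100% = no enzyme DMSO wells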
# PLCb3 inh: human PLC-beta3 inhibitors, primary screen, biochemical, fluorescence. 1-phosphatidylinositol 4,5-bisphosphate phosphodiesterase beta-3 (Homo sapiens), Q01970. Purified PLC-beta3, fluorogenic substrate. inhibition, % at 12.2 µM. 370,000 tested, 0.18% active. AID 720704, 2013; in the data active means inhibition above about 11%;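 further: 0% = median of compound wells on plate and 100% = full blocker control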
# HIF activator: HIF pathway transcriptional activators, primary screen, cell-based, U2OS HRE-luciferase, luminescence; U2OS HRE-luciferase reporter; normalized: DMSO 0%, desferrioxamine 100%; activation, % at 7.5 µM (by protocol); 300,000 tested, 0.32% active; AID 1910, 2009;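 active means mean activation of at least 10% of the iron chelator positive control signal, with at least half of replicates also reaching 10%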
# AHR activator: AHR activators, primary screen, cell-based, luminescence, luciferase reporter, human. Aryl hydrocarbon receptor (Homo sapiens), P35869. 320,000 tested, 2.5% active. AID 2796, 2010. AHR-responsive luciferase reporter cells. activation, % at 5 µM; in the data active means activation above about 47%;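 further: 0% = vehicle wells and 100% = reference agonist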
# PLCg1 inh: PLC-gamma1 enzyme inhibitors, primary screen, biochemical, fluorescence, purified enzyme | 1-phosphatidylinositol 4,5-bisphosphate phosphodiesterase gamma-1 (Homo sapiens), P19174 | fluorogenic substrate | inhibition, % at 12.2 µM | 370,000 tested, 0.84% active; in the data active means inhibition above about 9.5%
# CR mimetic SO: reduction of superoxide in aged yeast, primary screen, HTS. S. cerevisiae aged cells, superoxide DHE fluorescence; active compounds read low. superoxide response (% of plate mean), % at 10 µM. 330,000 tested, 0.18% active. AID 2690, 2010;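 active means superoxide response under a set limit, about three screen SD below normal, cut at about 65% in these data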;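 further: yeast aged for seven days with compound at 30 °C before DHE staining; 100% = average MFI of all compound-treated wells on the plate with controls excluded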
# sPLA2 confirm: human group III sPLA2 inhibitors, confirmation, biochemical, QFRET, triplicate; shares compounds with sPLA2-III inh; recombinant hGIII-sPLA2, BODIPY PC-A2 QFRET fluorescence; inhibition, % at 12.2 µM; 2,000 tested, 34% active; AID 743280, 2014;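 active means mean inhibition across triplicates above the hit cutoff set in the earlier primary screen, cut at about 19% in these data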;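 further: 0% = enzyme with DMSO and 100% = DMSO wells lacking enzyme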
# BODIPY interf: 535nm fluorescence optical interference, confirmation, artefact control for HGIII-sPLA2 inhibitor project, biochemical, QFRET | shares compounds with sPLA2-III inh | BODIPY FL product fluorescence interference | inhibition, % at 12.2 µM | 2,000 tested, 8.5% active;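 active means average inhibition above the solvent-only control mean plus 3 SD, cut at about 6% in these data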;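 further: 0% = DMSO with substrate plus product and 100% = DMSO with substrate alone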
# 535nm interf DR: 535nm fluorescence optical interference, dose response, artefact control for HGIII-sPLA2 inhibitor project, biochemical, QFRET | shares compounds with sPLA2-III inh | 240 tested, under 10 active | IC50, µM | BODIPY FL product fluorescence interference, cell-free;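 active means IC50 at or below 10 µM; inactive means IC50 above 10 µM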
# * hit, by the source's call; i = inactive; . = no result given.
SMILES,sPLA2-III inh,PLCb3 inh,HIF activator,AHR activator,PLCg1 inh,CR mimetic SO,sPLA2 confirm,BODIPY interf,others
NNc1nc(-c2ccccc2)c2cc(Cl)ccc2n1,19*,-121,0,12,-81,97,26*,4,
Cc1ccc(C)c(-c2nc3cc(N)ccc3o2)c1,0,i,-1,-3,i,104,.,.,
Cc1ccc2nc(-c3cc(N)cc(N)c3)oc2c1,23*,-82,-3,7,-65,108,36*,-2,535nm interf DR=>122
NS(=O)(=O)c1ccc(F)c(C(=O)O)c1,26*,-2,0,1,8,97,4,-6,
CCOc1ccc(/C=N/NC(=O)C(=O)NCc2ccco2)cc1,20*,-1,-1,2,3,69,-6,-3,
COc1ccc(/C=N/NC(N)=S)cc1,21*,-11,1,4,5,107,2,-9,
O=C(c1ccccc1)N1CCC2CCN(S(=O)(=O)c3ccccc3)CC21 (stereo not given),1,8,.,.,5,.,.,.,
S=C(Nc1ccccc1Oc1ccccc1)Nc1cccc(Cl)c1Cl,22*,1,0,8,1,107,30*,6.7*,
Clc1ccc2c(c1)Nc1ccccc1CC2,22*,-8,2,-1,7,83,15,8.2*,
COc1cc(OC)cc(-c2c(-c3cccs3)c3cc(-c4cccc5[nH]ccc45)ccc3n2C)c1,29*,-449,.,-1,-321,70,16,9.8*,
Cc1cc(C(=O)NNC(=S)NC(C)c2ccccc2)c2ccccc2n1 (stereo not given),24*,-17,0,1,-12,103,29*,-7,535nm interf DR=>122
COc1ccccc1OCC(=O)Nn1c(=S)[nH]c2ncccc2c1=O,24*,-1,-2,4,1,98,8,-4,
CCCN(CC1CC1)C(=O)CN1C(=O)C2CCCCN2C(=O)c2ccccc21 (stereo not given),-1,-2,.,.,-1,.,.,.,
COc1ccc(/C=N/NC(=O)c2ccn[nH]2)cc1CSc1ccccn1,3,-6,2,16,1,99,.,.,
COc1ccccc1Oc1ccc2c(c1)C(=O)N(c1ccc(O)cc1)C2=O,-4,0,.,0,1,111,.,.,
CC(=O)Oc1ccc2c(c1)OC(c1ccccc1)CC21CC(C)(C)NC(=S)N1 (stereo not given),12,-2,0,2,-1,114,.,.,
CC1=C(C(=O)N2CCCCCC2)CC(CC(=O)NCC2CCCCC2)C(=O)N1CCCN1CCCC1=O (stereo not given),1,4,.,.,0,.,.,.,
Cc1ccc(NC2CCCN(C(=O)Cc3nonc3C)C2)cc1C (stereo not given),-2,-4,0,37,0,85,.,.,
CCc1cc(C(=O)c2ccc(C)cc2)c(NC(=O)CCl)s1,-2,-4,1,-1,0,93,.,.,
O=C1c2ccccc2C(=O)c2c(NCCCN(CCO)CCO)cccc21,20*,0,0,.,3,.,31*,-7,535nm interf DR=>122
CC(C)C(N)c1csc(Nc2ccc(C(=O)c3ccccc3)cc2)n1 (stereo not given),22*,-195,.,.,-139,.,6,-18,
S=C(Nc1ccc(I)cc1)OC1CCC12CCC(c1ccccc1)CC2 (stereo not given),1,1,.,.,0,.,.,.,
COC(=O)c1ccc(Sc2ccc(C)cc2)c(N)c1,2,-260,0,1,-171,97,.,.,
FC(F)(F)c1ccccc1CN1CCCc2nc(-c3ccc(Br)cc3)ccc21,22*,-42,.,.,-31,.,14,4,
C[C@@H]1CN([C@H](C)CO)C(=O)CCCn2nncc2CO[C@H]1CN(C)C(=O)c1ccc(N2CCN(C)CC2)cc1,19*,-2,.,.,0,.,-7,-12,
SMILES,sPLA2-III inh,PLCb3 inh,HIF activator,AHR activator,PLCg1 inh,CR mimetic SO,sPLA2 confirm,BODIPY interf,others
Nc1nc(-c2ccccc2)c(CC(=O)O)s1,-4,-11,.,.,-6,.,.,.,
FC(F)(F)c1ccccc1CN1CCCc2nc(-c3ccccc3)ccc21,27*,-54,.,.,-39,.,6,-1,
O=C(Nn1c(-c2ccc(Br)cc2)nc2ccccc2c1=O)c1ccncc1,-8,4,0,31,-1,91,.,.,
CCOC(=O)CNC(=S)N(CCCN1CCN(C)CC1)Cc1cccs1,3,-3,-22,2,-1,114,.,.,
O=C(NNC(=S)NC(=O)c1cccs1)c1ccc(NC(=O)c2ccccc2)cc1,21*,-1,-1,9,1,91,41*,-34,535nm interf DR=>122
Fc1ccc(C2=Nn3c(nnc3C3CCCCC3)SC2)cc1,5,-2,.,.,-1,.,.,.,
CCN=c1scc(C)n1/N=C/c1cc(Br)c(O)c(Br)c1,22*,-86,-1,2,-72,92,21*,1,
CCc1c(-c2n[nH]c(=S)n2Cc2ccccc2)csc1C,20*,-4,0,18,2,101,33*,3,535nm interf DR=>122
COc1ccccc1-c1sc2ccccc2c1-c1ccc2c(c1)OCO2,1,-11,0,33,-6,91,.,.,
Cc1cc(C(=O)N/N=C/c2c(C)[nH]c3ccccc23)n[nH]1,1,-13,0,17,-4,116,.,.,
Cc1cnc(NC(=O)c2sc3ccccc3c2Cl)s1,1,-10,-1,37,-10,76,.,.,
COc1ccc(N2C(=O)c3n[nH]c(C(C)C)c3C2c2ccc(C)cc2)cc1 (stereo not given),-13,-1,.,.,2,.,.,.,
O=C(c1ccc(F)cc1)N1CCN(C2CCCCC2)CC1,1,1,1,.,0,101,.,.,
CCOc1ccc(NC(=O)NNC(=O)c2ccc3ccccc3c2O)cc1,21*,-86,0,10,-48,72,24*,1,
CCC(c1nnnn1-c1c(C)cccc1C)N1CCN(CCN2CCOCC2)CC1 (stereo not given),5,2,.,.,-4,.,.,.,
CC1CCN(C2=C(NS(=O)(=O)c3ccccc3)C(=O)c3ccccc3C2=O)CC1,3,-9,1,6,-1,142,.,.,
Cn1ccc2c(N3CCCCCCC3)cc3c(c21)C1CCC3O1 (stereo not given),20*,-48,.,.,-30,.,32*,-7,535nm interf DR=>122
